{"source": "PubChem BioAssay AID1671189", "about": "(National Center for Advancing Translational Sciences (NCATS), 2021)", "note": "Hit rate of the full screen: of about 1,100 compounds, about 70 (6%) were called active. Not shown: some 22% with an inconclusive outcome. The list comes from a sample in which actives are over-represented; it also holds similar structures and randomly drawn compounds. Values without a mark were called inactive. The call rests on the fitted dose curve; in most records, active means well fitted curve in the direction sought with a large enough effect; inconclusive means small, poorly fitted or top-dose-only effect, or another doubt; inactive means no such curve, though single readings can be large or run the other way. On the % scale 0 is the no-effect control and ±100 the full control effect; potency means the concentration at half of the fitted maximal effect."}
{"molecular_target": "Polyunsaturated fatty acid lipoxygenase ALOX12 (Homo sapiens) (UniProt P18054)", "sequence (P18054 whole entry, looked up)": "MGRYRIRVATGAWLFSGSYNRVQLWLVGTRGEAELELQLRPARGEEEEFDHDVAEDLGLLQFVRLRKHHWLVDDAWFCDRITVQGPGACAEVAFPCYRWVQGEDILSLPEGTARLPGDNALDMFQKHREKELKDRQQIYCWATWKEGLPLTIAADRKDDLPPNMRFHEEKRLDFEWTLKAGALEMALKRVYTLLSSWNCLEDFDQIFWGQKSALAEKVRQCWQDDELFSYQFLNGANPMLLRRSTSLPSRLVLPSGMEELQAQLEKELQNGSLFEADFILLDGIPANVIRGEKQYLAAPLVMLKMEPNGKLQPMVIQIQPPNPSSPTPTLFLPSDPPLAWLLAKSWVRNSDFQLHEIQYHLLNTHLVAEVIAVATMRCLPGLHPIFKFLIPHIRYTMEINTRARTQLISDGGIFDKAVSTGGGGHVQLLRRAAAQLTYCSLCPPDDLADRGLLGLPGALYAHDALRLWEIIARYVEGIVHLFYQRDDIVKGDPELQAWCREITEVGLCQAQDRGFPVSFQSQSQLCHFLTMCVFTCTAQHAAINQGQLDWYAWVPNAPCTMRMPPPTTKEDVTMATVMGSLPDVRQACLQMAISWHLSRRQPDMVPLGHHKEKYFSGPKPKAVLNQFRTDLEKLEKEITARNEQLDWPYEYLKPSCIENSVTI", "test": "Confirmatory qHTS assay for inhibitors of human arachidonate 12S-lipoxygenase (ALOX12): Round 2", "settings": "purified human 12-LOX, xylenol orange absorbance; series mostly up to 125 µM; activity change, negative = inhibition: at the top concentration", "from_the_text": "Assay Provider: Theodore R. Holman Ph.D. University of California, Santa Cruz, California Human lipoxygenase 12hLO is a member of the closely related lipoxygenase family of enzymes which catalyze the site-specific oxidation of arachidonic acid to various hormone precursor molecules and as such is a candidate for drug development in a variety of disease areas, such as cancer and inflammation. Inhibition of 12hLO activity was screened by utilizing arachidonic acid as a substrate. The extent of hydroperoxide product formation was measured by a secondary chromogenic reaction in which xylenol orange (XO, Sigma-Aldrich, cat. number 39,818-7) reacts with the ferric ions produced from the reaction between the hydroperoxide and ferrous ions. The Fe (III)-XO complex is characterized with red-shifted absorbance at 560 nm. A purified preparation of human 12hLO was supplied by Dr. Holman laboratory, University of California, Santa Cruz.\nPROTOCOL TABLE SEQUENCE No. (e.g., 1, 2, 3, etc.); […] (e.g., Cells, Incubation, Reagent, etc.); VALUE; DESCRIPTION 1; Enzyme; 3 uL; 150 nM 12hLO enzyme solution dispensed in 1536-well Greiner black, clear bottom plates. 2; Compound; 23 nL; compounds and controls were added. 3; Incubate; 15 min; room temperature. 4; Substrate; 1 uL; 40 uM arachidonic acid (final concentration). 5; Incubate; 30 min; room temperature. 6; Reagent; 4 uL; Fe-XO solution was added to each well. 7; Incubation; 30 min; room temperature 8; Detector; absorbance; Read 1 at 405 nm absorbance using ViewLux (PerkinElmer) CCD imager. 9; Detector; absorbance; Read 2 at 573 nm absorbance using ViewLux (PerkinElmer) CCD imager. NOTES (numbers refer to sequence above) 1; 150 nM 12hLO (final concentration) in buffer solution (25 mM Hepes, 0.01% Triton X-100, pH 7.0) was dispensed in columns 1, 2, 5-48. Column 1 is neutral (100% activity). Buffer only was dispensed in columns 3 and 4 as no enzyme negative controls. The plates were covered with metal lids with gas-exchange holes. 2; Compounds were pin transferred via a Kalypsys Pin Tool (Wako USA) in column 5 - 48. Control compound was transferred in column 2, titration of nordihydroguaiaretic acid (NDGA, Sigma-Aldrich, N5023) with top concentration of 20 mM in DMSO then 1:3 dilution in duplicate. Dilution factor of 23 nL into 4 uL final assay volume. 3; Covered assay plates were incubated for 15 min at room temperature. 4; Substrate was added to start the reaction; 40 uM arachidonic acid (Sigma-Aldrich, St. Louis, MO) was dispensed throughout the plate. 6; Chromogenic detection reagent solution (divalent iron/xylenol orange, Fe-XO) was added to each well: 200 uM xylenol orange, 300 uM ferrous ammonium sulfate prepared freshly in 50 mM sulfuric acid. 8, 9; Two absorbance readouts were obtained at 405 nm and at 573 nm using a ViewLux high-throughput CCD plate imager (PerkinElmer). The 573 to 405 (Read 2 / Read 1) absorbance ratio was used to compute reaction progress."}
{"compound": "CC(=O)NC(c1ccco1)c1cc(Cl)c2cccnc2c1O", "note": "(stereo not drawn)", "Potency": "4.85 µM (active)"}
{"compound": "CCC(=O)NC(c1ccco1)c1cc(Cl)c2cccnc2c1OC", "note": "(stereo not drawn)", "activity change, negative = inhibition": "10.7% [at 64.5 µM]"}
{"compound": "COc1ccc(N=C2S[C@H]3[C@H]([C@@H](O)[C@H](O)C[C@@H]3C(N)=O)N2CC2CCCCC2)cc1", "activity change, negative = inhibition": "-10.7% [at 64.5 µM]"}
{"compound": "CC(=O)N1CCC2(CC1)CN(C(=O)Cc1csc(N)n1)Cc1ccccc1O2", "activity change, negative = inhibition": "0.398%"}
{"compound": "N#Cc1ccc(CN2CCC3(CN[S+](=O)([O-])c4cnccc4O3)C2)cc1", "note": "(stereo not drawn)", "activity change, negative = inhibition": "-2.99%"}
{"compound": "O=Cc1ccc(-c2ccc(O)cc2)cc1", "activity change, negative = inhibition": "-27.2% [at 233 µM]"}
{"compound": "C[S+](=O)([O-])N1Cc2ccccc2OC2(CCN(C(=O)c3ccc(N)nc3)CC2)C1", "activity change, negative = inhibition": "-11.4%"}
{"compound": "O=C(OCC#CCSc1nnc(-c2cccc3ccccc23)o1)c1ccsc1", "activity change, negative = inhibition": "-10.6% [at 64.5 µM]"}
{"compound": "O=C(c1cc(C2CC2)nc2onc(C3CCCNC3)c12)N1CCCCC1", "note": "(stereo not drawn)", "activity change, negative = inhibition": "-15.8%"}
{"compound": "CCOC(=O)Cn1c(=O)n(-c2ccccc2OC)c2nc(-c3cccc(F)c3)nc(C(N)=O)c21", "Potency": "4.4 µM (active)"}
{"compound": "c1ccc(COCCCc2cnc[nH]2)cc1", "activity change, negative = inhibition": "-4.41%"}
{"compound": "O=C(O)CCC(=O)N1Cc2ccccc2CC2(CCCN2Cc2cccnc2)C1", "note": "(stereo not drawn)", "activity change, negative = inhibition": "-6.82%"}
{"compound": "C=CCNC(=O)[C@@H]1Cc2cn(CC#CC)c3cccc(c23)[C@H](CC(C)C)N1", "activity change, negative = inhibition": "24% [at 64.5 µM]"}
{"compound": "CN1CC(=O)N(C2CCNC2)Cc2c(NCC3(O)CCCCC3)ncnc21", "note": "(stereo not drawn)", "activity change, negative = inhibition": "-19.9%"}
{"compound": "O=C1NCc2ccccc2CC12CCCN2Cc1ccsc1", "note": "(stereo not drawn)", "activity change, negative = inhibition": "-13.5%"}
{"compound": "O=c1[nH]c(C2CCCN(Cc3ccc(-c4cc(F)cc(F)c4)cc3)C2)nc2ccc(F)cc12", "note": "(stereo not drawn)", "activity change, negative = inhibition": "-20.1%"}
{"compound": "CCCc1nc(C)cc(N2CCC(NCCc3ccc(Cl)cc3)CC2)n1", "Potency": "2.24 µM (active)"}
{"compound": "CCCCN1C(=O)[C@@H]2C[C@@H](O)CN2C2(CN(Cc3cnc[nH]3)C2)C1=O", "activity change, negative = inhibition": "16.1% [at 64.5 µM]"}
{"compound": "O=C1Nc2ccccc2C12CCN(Cc1ccccc1)C2", "note": "(stereo not drawn)", "activity change, negative = inhibition": "-20.4%"}
{"compound": "C=CCn1cc(CN(Cc2ccco2)Cc2cccs2)c(C)n1", "Potency": "10 µM (active)"}
{"compound": "COc1ccc(CNc2ncnc3c2CN(C2CCCNC2)C(=O)CN3C)cc1", "note": "(stereo not drawn)", "activity change, negative = inhibition": "-15.2%"}
{"compound": "c1cc(NCCN2CCCC2)ccn1", "activity change, negative = inhibition": "-4.41% [at 233 µM]"}
{"compound": "CC(=O)NC1(C)CCN(Cc2cnc(-c3ccccc3OCc3ccccc3)s2)CC1", "Potency": "4.47 µM (active)"}
{"compound": "CC(=O)N1CCN(C(=O)CSCC(=O)O)C[C@H]1C(=O)N[C@H]1CCCNC1=O", "activity change, negative = inhibition": "-4.79% [at 64.5 µM]"}
{"compound": "O=C1NCc2ccccc2CC12CCN(Cc1ccc(Cl)o1)C2", "note": "(stereo not drawn)", "activity change, negative = inhibition": "-14.1%"}
{"compound": "CNCCN1C(=O)CC[C@H]2CN(C(=O)c3ccc(Cl)cn3)CC[C@H]21", "activity change, negative = inhibition": "-6.14% [at 64.5 µM]"}
{"compound": "O=c1n(-c2cccc(Cl)c2)nc2n1CCN([S+](=O)([O-])c1ccccc1)C2", "activity change, negative = inhibition": "-36%"}
{"compound": "NCC(=O)N1Cc2ccccc2CC2(CCCCN2CC2CCOCC2)C1", "note": "(stereo not drawn)", "activity change, negative = inhibition": "2.3%"}
{"compound": "Cn1nc(C2CCNC2)c2c(C(=O)NC3CC3)cc(C3CC3)nc21", "note": "(stereo not drawn)", "activity change, negative = inhibition": "-13.8%"}
{"compound": "O=[S+]([O-])(Nc1ccc(N2CCNCC2)cc1)c1ccc(NCc2ccc(Br)cc2O)cc1", "Potency": "21.7 µM (active)"}
{"compound": "COc1ccc(CNc2ncnc3c2CN(C2CCCNCC2)C(=O)CN3C)cc1", "note": "(stereo not drawn)", "activity change, negative = inhibition": "-4.88%"}
{"compound": "CN1CC(=O)N(C2CCNCC2)Cc2c(NC3CCCCC3)ncnc21", "activity change, negative = inhibition": "-13%"}
{"compound": "O=C(O)CCCC(=O)N1Cc2ccccc2CC2(CCCN2Cc2ccccc2)C1", "note": "(stereo not drawn)", "activity change, negative = inhibition": "-17.9%"}
{"compound": "NCc1ccc(-c2cccc(O)c2)cc1", "activity change, negative = inhibition": "-27.6%"}
{"compound": "Cc1cc(C(=O)N2CCC(F)CC2)c2c(C3CCCN3)noc2n1", "note": "(stereo not drawn)", "activity change, negative = inhibition": "-10.6%"}
{"compound": "c1ccc(NCCN2CCCC2)cc1", "activity change, negative = inhibition": "-22.6% [at 233 µM]"}
{"compound": "O=C(c1ccc(C(F)(F)F)cc1)N1CCc2nc(C3CC3)nc(-c3ccc(Cl)cc3)c2C1", "activity change, negative = inhibition": "-19.2%"}
{"compound": "Nc1cc(-c2ccccc2)ccc1O", "Potency": "0.273 µM (active)"}
{"compound": "NCc1ccc(-c2cccc(Cl)c2)cc1", "activity change, negative = inhibition": "-14.7%"}
{"compound": "O=C(N1CCCC1)N1CCn2c(nnc2-c2cncc(Br)c2)C1", "activity change, negative = inhibition": "-10.2%"}
{"compound": "O=C(c1ccccc1)N1CCn2c(nn(-c3cccc(Cl)c3)c2=O)C1", "activity change, negative = inhibition": "-29%"}
{"compound": "COc1ccccc1-c1ccc(CN2CCCC(c3nc4ccc(F)cc4c(=O)[nH]3)C2)cc1", "note": "(stereo not drawn)", "activity change, negative = inhibition": "-29.2%"}
{"compound": "O=C(NC1CCCCC1)O[C@@H]1CO[C@H]2[C@@H]1OC[C@@H]2n1nnnc1SCc1ccco1", "Potency": "7.08 µM (active)"}
{"compound": "CCC(=O)NC(c1cc(Cl)c2cccnc2c1O)C1CC1", "note": "(stereo not drawn)", "Potency": "12.2 µM (active)"}
{"compound": "O=Cc1cccc(N2CCN(C(=O)c3ccc4c(c3)OCO4)CC2=O)c1", "activity change, negative = inhibition": "-11%"}
{"compound": "N[C@@H]1CC[C@H](C(=O)N2CCC(c3nccn3Cc3ccncc3)CC2)C1", "activity change, negative = inhibition": "-14.6% [at 64.5 µM]"}
{"compound": "CN1C(=O)[C@@H]2C[C@@H](CN2C2CCCC2)Oc2ccccc21", "activity change, negative = inhibition": "14.6%"}
{"compound": "NC(=O)c1cccc(CN2CCC3(CC2)Cc2ccccc2N(C(=O)c2ccc(Cl)cc2)C3)c1", "Potency": "22.1 µM (active)"}
{"compound": "Cc1ccc(C(=O)N2CCn3c(nnc3C3CCNCC3)C2)cc1", "activity change, negative = inhibition": "-13.1%"}
{"compound": "CNc1oc(-c2ccc(Cl)c(Cl)c2)nc1C#N", "activity change, negative = inhibition": "-1.38% [at 64.5 µM]"}
{"compound": "O=C(OCC#CCSc1nnc(-c2cccc3ccccc23)o1)c1sccc1Cl", "activity change, negative = inhibition": "8.4% [at 64.5 µM]"}
{"compound": "COc1ccc(Nc2cnc3ccc(-c4cccc(CO)c4)nn23)cc1OC", "activity change, negative = inhibition": "-2.32% [at 64.5 µM]"}
{"compound": "CC1CCCN(c2ncnc3c2CN(C2CCCNCC2)C(=O)CN3C)C1", "note": "(stereo not drawn)", "activity change, negative = inhibition": "-9.31%"}
